From publication PMC4336329 (PLoS ONE, 2015)
The whole screen tested about 310,000 compounds, of which about 14,000 (4.5%) showed an effect of 50% or more. Effects have a minus sign here. The sample as a whole holds a higher share of strong results than the screen did.

Target: human ether-à-go-go-related gene (hERG) potassium channel (human, UniProt Q12809)
Assay: primary screen, population patch clamp on CHO cells stably expressing hERG; higher = less effect of the substance
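Also: peak tail current of the secondary pulse compared with the same well before compound.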

Sequence of human ether-à-go-go-related gene (hERG) potassium channel (Q12809 whole entry, looked up): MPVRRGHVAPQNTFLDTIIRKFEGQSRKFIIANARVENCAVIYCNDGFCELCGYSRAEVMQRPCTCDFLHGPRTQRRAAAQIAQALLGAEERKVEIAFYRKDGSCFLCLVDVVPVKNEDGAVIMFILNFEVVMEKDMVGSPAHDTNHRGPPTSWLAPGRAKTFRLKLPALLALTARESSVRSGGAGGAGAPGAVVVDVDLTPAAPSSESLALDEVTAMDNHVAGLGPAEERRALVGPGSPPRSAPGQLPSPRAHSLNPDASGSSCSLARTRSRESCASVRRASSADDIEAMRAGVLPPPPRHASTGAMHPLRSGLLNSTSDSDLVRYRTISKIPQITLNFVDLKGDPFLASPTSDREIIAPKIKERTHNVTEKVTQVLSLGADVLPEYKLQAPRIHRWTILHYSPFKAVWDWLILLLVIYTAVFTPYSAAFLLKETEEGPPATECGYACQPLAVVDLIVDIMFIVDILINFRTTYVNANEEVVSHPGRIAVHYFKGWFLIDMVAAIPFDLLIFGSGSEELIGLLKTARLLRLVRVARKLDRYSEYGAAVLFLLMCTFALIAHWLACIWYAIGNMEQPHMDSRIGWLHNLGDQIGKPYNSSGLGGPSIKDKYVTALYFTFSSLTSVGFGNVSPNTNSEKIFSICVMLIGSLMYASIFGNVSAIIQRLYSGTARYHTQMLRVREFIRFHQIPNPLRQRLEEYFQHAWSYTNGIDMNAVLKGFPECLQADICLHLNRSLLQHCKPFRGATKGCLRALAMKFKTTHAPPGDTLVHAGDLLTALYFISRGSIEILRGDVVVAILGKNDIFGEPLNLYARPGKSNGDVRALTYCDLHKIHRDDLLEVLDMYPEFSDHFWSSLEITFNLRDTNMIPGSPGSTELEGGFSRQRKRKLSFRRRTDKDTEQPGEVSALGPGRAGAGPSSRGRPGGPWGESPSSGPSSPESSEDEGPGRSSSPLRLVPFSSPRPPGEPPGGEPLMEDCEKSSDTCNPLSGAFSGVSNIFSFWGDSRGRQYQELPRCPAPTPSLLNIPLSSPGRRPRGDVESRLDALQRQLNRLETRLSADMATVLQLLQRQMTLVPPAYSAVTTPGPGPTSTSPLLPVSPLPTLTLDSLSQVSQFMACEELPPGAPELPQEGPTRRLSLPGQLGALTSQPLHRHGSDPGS

SMILES	hERG current change (%, negative = inhibition) at 10uM
COc1ccc(CCNCc2ccccc2N2CCCC2)cc1.O=C(O)C(=O)O	-41.8%
COc1ccc2cc(N=Cc3nc(-c4ccc(C)cc4)oc3O)cnc2c1	1.84%
COc1cccc2cc(C(=O)NCc3ccccc3Br)c(=O)oc12	19%
COc1ccc(N2CSC3=C(C#N)C(c4ccc(OC)c(OC)c4)CC(=O)N3C2)c(OC)c1 (stereo not shown)	-47.5%
O=C(NC(=S)Nc1ccc(CN2CCOCC2)cc1)c1cccc([N+](=O)[O-])c1	10.7%
CCOc1ccc(NC(=O)CN(C)C(=O)c2ccc(N3CCCC3)c([N+](=O)[O-])c2)cc1OCC	-49.1%
CCCCn1c(O)c(C(C)=NCCN2CCCCC2)c(=O)[nH]c1=O	-21.7%
Cn1nc([N+](=O)[O-])nc1Oc1ccccc1C(=O)N1CCOCC1	17.4%
COc1cc2cccc(OC)c(=O)c2c(O)c1OC	-1.84%
COCc1c(C(=O)Nc2ccc3nc(N4CCOCC4)sc3c2)oc2ccccc12	-31.2%
Cc1cccc(CN2CCN(CC(=O)NCCCN3CCCC3=O)C2=O)c1	7%
COc1ccc(C2=CC(=O)CC(c3ccc(F)cc3)C2)cn1 (stereo not shown)	-61.1%
CC1CCN(CCOCCOc2ccccc2-c2ccccc2)CC1	-57.2%
COc1ccc(CCn2c(O)c(C=Nc3ccccc3F)c(=O)[nH]c2=O)cc1OC	20.3%
Cc1nn(CC(N)=O)c(=O)c2ccccc12	10.6%
CCn1nnc(-c2ccccc2NC(=O)c2ccc(-n3cnnn3)cc2)n1	-21.9%
Cc1ccc(C(C(=O)NC(C)(C)C)N(CCCN2CCOCC2)C(=O)c2ccc(-c3ccccc3)[nH]2)o1 (stereo not shown)	-76.5%
Cc1ccc(CNS(=O)(=O)c2cc(F)ccc2CN2C(=O)c3cccnc3C2=O)o1	-9.97%
O=C(Nc1cc(-c2nc3ncccc3o2)ccc1Cl)c1ccc2c(c1)OCO2	10.2%
CCCCn1c(SCc2nc(N)nc(Nc3ccccc3C)n2)nc2ccccc2c1=O	-1.63%
C=CCN(CC=C)S(=O)(=O)c1ccc(NC(=S)NC(=O)/C=C/c2cccc3ccccc23)cc1	1.52%
COc1ccc(NC(=S)NC23CC4CC(CC(C4)C2)C3)cc1OC	3.45%

SMILES	hERG current change (%, negative = inhibition) at 10uM
Cc1c(Cl)c([N+](=O)[O-])nn1CC(=O)N1CCc2ccccc2C1	1.08%
COc1ccc([C@H]2CC(=O)C=C(c3cccc(CO)c3)C2)cc1	-59.3%
CCc1nnc(NC(=O)CSc2ccc(-c3nc4ccc(C)cc4[nH]3)cn2)s1	6.54%
CCOC(=O)c1c(NC(=O)CCN2C(=O)c3ccccc3C2=O)sc(C(=O)OC(C)C)c1C	-4.35%
Cc1cccc(NC(=O)CN2C(=O)CSC2=O)c1	14.5%
COCC(C)OC(=O)/C(C#N)=C\c1coc2ccc(C)cc2c1=O (stereo not shown)	-20.9%
O=C(NCCCn1ccnc1)c1cc([N+](=O)[O-])cc([N+](=O)[O-])c1	-4.05%
Fc1cccc(CSc2ccc3nnc(-c4ccccn4)n3n2)c1	-77.9%
O=C(N/N=C/c1cn(-c2ccccc2)nc1-c1cccnc1)c1ccc(F)cc1	-41.3%
COCc1c(C(=O)N2CCN(CCOc3ccccc3)CC2)oc2ccccc12	-63.5%
Cl.Cn1c(=N)n(CC(O)c2cccs2)c2ccccc21 (stereo not shown)	-39.9%
COc1ccc(OC)c(CNn2c(-c3cccc(C)c3)nc3ccccc3c2=O)c1	6.92%
CCOc1ccc(/C=C2\SC(=S)N(N3C(=O)C4CC4C3=O)C2=O)cc1 (stereo not shown)	15.4%
CCc1cc2c(N3CCCCC3)ncnc2s1.Cl	-7.21%
O=C(C1=C[C@H](C2CCCCC2)C[C@H](OCCCCO)O1)N1CCN(Cc2ccc3c(c2)OCO3)CC1	-56.5%
CCCCc1nc2ccccc2c(N)c1CCC.O=C(O)c1cc([N+](=O)[O-])ccc1Cl	-66.4%
Cc1cc(C)c(S(=O)(=O)N2CCN(c3ccc([N+](=O)[O-])c(-n4nc(C)cc4C)c3)CC2)c(C)c1	-7.91%
COCCn1c(-c2cccs2)csc1=Nc1cccnc1	-15.3%
Cc1ccc(C(=O)N/C(=C/c2ccccc2F)C(=O)NCCCn2ccnc2)cc1	-40.5%
CCOc1ncccc1C(=O)N1CCN(c2cc(Cl)ccc2C)CC1	-4.75%
Cc1ccc(Cl)cc1NC(=O)CN1CCOCC1	-0.857%
Cc1[nH]n(-c2ccc([N+](=O)[O-])cc2)c(=O)c1C=NCCN1CCN(C(=O)c2ccccc2)CC1	-71.6%

SMILES	hERG current change (%, negative = inhibition) at 10uM
COCC1CCCCN1Cc1cn(-c2ccccc2)nc1-c1ccc2c(c1)OCO2 (stereo not shown)	-37.1%
COc1cccc(C2C(C#N)=C(N)Oc3cc(C)[nH]c(=O)c32)c1OC (stereo not shown)	-10.4%
CCc1ccccc1Nc1nc(N)nc(COC(=O)CCS(=O)(=O)c2ccccc2)n1	-10.5%
CCO[C@@H]1OC(C(=O)NCc2nc3ccccc3[nH]2)=C[C@H](c2ccc(C(F)(F)F)cc2)[C@H]1CCCO	-3.34%
CCOc1ccc(C(=O)OCC(=O)NC(C)C)cc1	22.3%
C=CCC(=O)NC1CC(C)(C)Cc2c1cnn2-c1ccccc1C (stereo not shown)	4.35%
CC(C)C(NS(=O)(=O)/C=C/c1ccccc1)C(=O)NCc1ccc(F)cc1 (stereo not shown)	25.3%
Cc1cc(C(=O)NNC(=O)/C=C/c2ccc(F)cc2)c(C)o1	1.41%
Cc1ccc(-n2c3c(cc(C(=O)NCC(=O)c4ccccc4)c2=O)C(=O)CCC3)cc1	10.2%
CCCn1c(=O)c(C(=O)NCc2ccccc2)c(O)c2ccccc21	7.64%
Cc1ccc(CSc2nc3c(c(=O)[nH]2)C(c2ccncc2)C2=C(CCCC2=O)N3)cc1 (stereo not shown)	9.42%
O=C(c1cc(COc2ccc(F)cc2F)on1)N1CCOCC1	17.7%
COc1ccc(Cl)cc1NC(=O)NC1CCCCC1	10.3%
CCCCSCCCNC(=O)c1ccc(CS(=O)(=O)c2ccc(OC)cc2)o1	-59.6%
CCOC(=O)NNc1ccccc1	6.88%
O=C(NCc1cccnc1)c1ccc(Br)s1	-16.9%
CC1(C)Cc2c(cnn2-c2ccc(F)cc2)C(NC(=O)CCCN2CCCCC2=O)C1 (stereo not shown)	2.89%
O=C(O)c1cccc(N2C(=O)c3ccc(Oc4ccc(Cl)cc4)cc3C2=O)c1	12.8%
O=C1CCCc2c1cc(C(=O)NCc1ccco1)c(=O)n2-c1ccccc1	-10.3%
O=C(CNC(=O)C1COc2ccccc2O1)N/N=C\c1ccc(Br)cc1 (stereo not shown)	-20.1%
CN(CC(=O)Nc1cccc(F)c1)C(=O)CCCNC(=O)c1ccc(Cl)cc1	-36.7%
CCNc1cc2n(c(=O)n1)CCc1cc(OC)c(OC)cc1-2	-19.5%

SMILES	hERG current change (%, negative = inhibition) at 10uM
O=C(Nc1ccccc1)N1CCCc2ccccc21	-79.2%
COc1ccccc1-n1c(SCC(=O)NC2CCS(=O)(=O)C2)nc2ccccc2c1=O (stereo not shown)	-3.39%
CCOc1ccccc1NC(=O)C(c1ccccc1)N1CCN(C(=O)c2ccco2)CC1 (stereo not shown)	-57.7%
CSc1ccc(C(=O)N2CCc3ccc(NC(=O)c4ccccn4)cc3C2)cc1	-4.13%
O=C1OC(Nc2ccccn2)c2ccccc21 (stereo not shown)	-5.61%
CCn1nc(-c2ccccc2)nc2c(=O)n(C)c(=O)nc1-2	-27.6%
CCC1(c2ccccc2)NC(=O)N(CC(=O)Nc2ccccc2C(=O)NC2CCCC2)C1=O (stereo not shown)	-53.8%
CN(C)CCCN(Cc1ccccc1)C(=S)NCc1ccccc1	-24.7%
CSc1nnc(C)c(=O)n1COC(=O)c1ccc(S(=O)(=O)N2CCCC2)cc1	-22.8%
O=C(Nc1ccc2ccccc2c1)N1CCCN(CCOc2ccccc2)CC1	-66%
CC1CCN(C(=O)CNC(=O)CNC(=O)Cc2ccccc2)CC1	4.9%
Cc1ccc(NC(=O)c2sc(Cl)nc2-c2ccccc2)cc1	18.2%
Cc1c(C(C)C)c(=O)n(-c2ccc(S(=O)(=O)N3CCOCC3)cc2)n1C	17.4%
CCn1c2ccccc2c2cc(NC(=O)c3cccc(OC)c3)ccc21	13.9%
COc1ccccc1CNC(=O)c1c(O)c2cc(OC)c(OC)cc2[nH]c1=O	6.86%
O=C(NCCCN1CCOCC1)c1ccccc1N1C(=O)[C@@H]2Cc3c([nH]c4ccccc34)C(c3cccc(Cl)c3)N2C1=O (stereo partly shown)	-72.3%
CC(=O)c1ccc(NC(=O)CSc2nnc(-c3ccco3)o2)cc1	-73.9%
CCOC(=O)C1(CC2CC2)CCN(Cc2ccc(O)c(Cl)c2)CC1	-41.6%
CCCN(C(=O)Cn1ncc2c(=O)oc3ccccc3c21)c1cccc(C)c1	-54.3%
